# From the supplement of paper PMC13380429
# Columns and labels:
# [1] = system: Vero E6 infected with SARS-CoV-2; test: morphology score (similarity to uninfected cells); higher = more like uninfected cells; details: 24 h
# [2] = system: Vero E6 infected with SARS-CoV-2; test: SARS-CoV-2 infection rate relative to infected DMSO; higher = more infection, active = 60 or less; details: 24 h
SMILES,morphology score [1],SARS-CoV-2 infection rate [2]
C[C@H]1O[C@H](O[C@H]2[C@H](O)[C@@H](O)[C@@H](O[C@H]3[C@H](O)[C@@H](O)C(O)O[C@@H]3CO)O[C@@H]2CO)[C@H](O)[C@@H](O)[C@@H]1N[C@H]1C=C(CO)[C@@H](O)[C@H](O)[C@H]1O (some centres not stated) [acarbose] (10 µM),0.085,100% (inactive)
C[C@]12CC[C@@H]3c4ccc(O)cc4CC[C@H]3[C@@H]1C[C@@H](O)[C@@H]2O [estriol] (10 µM),-0.0117,108% (inactive)
CCN(CC)CCN(Cc1ccc(-c2ccc(C(F)(F)F)cc2)cc1)C(=O)Cn1c(SCc2ccc(F)cc2)nc(=O)c2c1CCC2 [darapladib] (0.833333 µM),-0.0453,106% (inactive)
Cc1cc(C(=O)Nc2cccc(C(=O)Nc3cccc(C(F)(F)F)c3)c2)on1 (10 µM),-0.209,115% (inactive)
O=C(N[C@@H](Cc1c[nH]c2ccccc12)C(=O)O)c1ccc(Cl)cc1 [benzotript] (10 µM),-0.049,104% (inactive)
CCCCn1c(-c2ccccc2)nc(-c2ccccc2)c1CN(Cc1ccc2c(c1)OCO2)Cc1ccc2c(c1)OCO2 (10 µM),0.139,99.5% (inactive)
NCCCCN=C(N)N [agmatine] (10 µM),0.0302,106% (inactive)
CCn1cc(C(=O)O)c(=O)c2ccc(-c3ccncc3)cc21 [rosoxacin] (10 µM),0.148,112% (inactive)
CN(C)CCOC(=O)C(c1ccccc1)C1(O)CCCC1 (configuration not stated) [cyclopentolate] (10 µM),0.178,93% (inactive)
C#C[C@]1(O)CC[C@H]2[C@@H]3CCC4=C(CCC(=O)C4)[C@H]3CC[C@@]21C [noretynodrel] (10 µM),0.0184,108% (inactive)
CCCCC1CCC(c2nc(-c3ccncc3)no2)CC1 (configuration not stated) (10 µM),-0.00672,104% (inactive)
CC/C=C\C/C=C\C/C=C\C/C=C\C/C=C\C/C=C\CCC(=O)OCC [doconexent-ethyl-ester] (10 µM),0.193,88.5% (inactive)
CCCNCC(O)COc1ccccc1C(=O)CCc1ccccc1 (configuration not stated) [propafenone] (0.833333 µM),-0.109,110% (inactive)
CCC(Cc1c(I)cc(I)c(N)c1I)C(=O)O (configuration not stated) [iopanic-acid] (10 µM),-0.136,116% (inactive)
O=C(O)Cc1cccc(OCCCN(Cc2cccc(C(F)(F)F)c2Cl)CC(c2ccccc2)c2ccccc2)c1 (10 µM),0.267,102% (inactive)
O=C1C2CCN(CC2)C1(CO)CO (10 µM),0.273,83.5% (inactive)
Cc1nc2c(c(=O)[nH]1)CSCC2 (10 µM),0.0297,114% (inactive)
CCOC(=O)OC(C)OC(=O)[C@@H]1N2C(=O)[C@@H](NC(=O)[C@H](N)c3ccccc3)[C@H]2SC1(C)C (some centres not stated) [bacampicillin] (10 µM),-0.0144,114% (inactive)
CCc1cccc(CC)c1NC(=O)CN(CC(=O)O)CC(=O)O [etifenin] (10 µM),0.115,109% (inactive)
Cc1c(F)cccc1NC(=O)Nc1ccc(Cl)c(S(=O)(=O)[C@H]2CCCNC2)c1O [danirixin] (10 µM),0.19,98% (inactive)
Cc1cc(C2CCCCC2)n(O)c(=O)c1 [ciclopirox] (0.833333 µM),0.0975,96.5% (inactive)

SMILES,morphology score [1],SARS-CoV-2 infection rate [2]
CC(=O)N1N=C(c2ccc(N)cc2)c2cc3c(cc2C[C@H]1C)OCO3 [talampanel] (10 µM),-0.0668,104% (inactive)
Oc1ccc([C@@H]2Oc3ccc(O)cc3[C@@H]3CCC[C@@H]32)cc1 [erteberel] (10 µM),0.0963,113% (inactive)
Cc1ccc(Cl)cc1N(CC(=O)Nc1c(F)cccc1F)S(C)(=O)=O (10 µM),0.0341,113% (inactive)
CCOC(=O)C1=C[C@]2(CC)CCCN3CCc4c(n1c1ccccc41)[C@@H]32 [vinpocetine] (10 µM),0.176,102% (inactive)
Cc1ccccc1C(=O)Nc1ccc(C(=O)N2CCCC(O)c3cc(Cl)ccc32)c(C)c1 (configuration not stated) [tolvaptan] (10 µM),0.0857,120% (inactive)
Cc1cccc(C)c1NC1=NCCCS1 [xylazine] (10 µM),0.241,108% (inactive)
C[S+](CC[C@H](N)C(=O)O)C[C@H]1O[C@@H](n2cnc3c(N)ncnc32)[C@H](O)[C@@H]1O (some centres not stated) [ademetionine] (10 µM),0.0625,96.5% (inactive)
CN(C)Cc1ccc(-c2nc3cccc4c3n2CCNC4=O)cc1 (10 µM),0.092,97.5% (inactive)
COc1cc(SC)ccc1C(=O)N1CCC(Cc2ccccc2)CC1 (10 µM),0.0267,104% (inactive)
N#CC(c1ccc(Cl)cc1)c1c(Cl)cc(-n2ncc(=O)[nH]c2=O)cc1Cl (configuration not stated) [diclazuril] (10 µM),0.16,93% (inactive)
COC(=O)Nc1nc2cc(SC(C)C)ccc2[nH]1 [methiazole] (0.833333 µM),-0.254,120% (inactive)
CC(=O)[C@H]1CC[C@H]2[C@@H]3CC[C@H]4C[C@H](O)CC[C@]4(C)[C@H]3CC[C@]12C [allopregnanolone] (10 µM),0.0997,103% (inactive)
Nc1cc(Cl)c(N=C2NCCN2)c(Cl)c1 [apraclonidine] (10 µM),-0.0224,110% (inactive)
COc1cc2c(Oc3ccc(NC(=O)C4(C(=O)Nc5ccc(F)cc5)CC4)cc3F)ccnc2cc1OCCCN1CCOCC1 [foretinib] (10 µM),0.152,106% (inactive)
CC(C)C1=C2[C@H]3CC[C@@H]4[C@@]5(C)CC[C@H](OC(=O)CC(C)(C)C(=O)O)C(C)(C)[C@@H]5CC[C@@]4(C)[C@]3(C)CC[C@@]2([C@@H](O)CN(CCN(C)C)Cc2ccc(Cl)cc2)CC1=O (10 µM),0.203,96% (inactive)
CCNC(=O)[C@H]1O[C@@H](n2cnc3c(N)nc(NCCc4ccc(CCC(=O)O)cc4)nc32)[C@H](O)[C@@H]1O (10 µM),-0.0155,115% (inactive)
CC(C)(C)NC[C@H](O)COc1cccc2c1CCCC2=O [levobunolol] (10 µM),0.0302,108% (inactive)
CC(C)c1ccc(NC(=O)c2cccs2)c(-c2nc3ccccc3[nH]c2=O)c1 (10 µM),0.23,83% (inactive)
CCN1CCN(C(=O)N[C@@H](C(=O)N[C@@H]2C(=O)N3C(C(=O)O)=C(CSc4nnnn4C)CS[C@H]23)c2ccc(O)cc2)C(=O)C1=O [cefoperazone] (10 µM),0.206,104% (inactive)
CC(=O)NNC(=O)N1Cc2ccccc2Oc2ccc(Cl)cc21 (10 µM),0.0638,97.5% (inactive)
CC(C)OC(=O)C1=CN(C(=O)c2ccc(F)c(F)c2)CC(C)(C)c2c1[nH]c1ccccc21 (10 µM),0.0521,100% (inactive)

SMILES,morphology score [1],SARS-CoV-2 infection rate [2]
CC(=O)c1ccc2c(c1)C(=O)C1(CC1)O2 [spizofurone] (10 µM),-0.0677,112% (inactive)
C[C@H](NC(=O)Cc1cc(F)cc(F)c1)C(=O)N[C@@H]1C(=O)N(C)c2ccccc2-c2ccccc21 (10 µM),0.18,119% (inactive)
Cc1cc(=O)oc2c(C=O)c(O)ccc12 (10 µM),0.206,106% (inactive)
O=C(Nc1ccccc1C(=O)NC1CCCCNC1=O)c1cc2ccccc2s1 (configuration not stated) (10 µM),0.0242,99.5% (inactive)
CSCC1CN(/N=C/c2ccc([N+](=O)[O-])o2)C(=O)O1 (configuration not stated) [inimur] (10 µM),0.187,92% (inactive)
OCCC#Cc1nc(-c2ccc(F)cc2)c(-c2ccncc2)n1CCCc1ccccc1 (10 µM),0.0292,101% (inactive)
Clc1ccc(Cn2c(CN3CCCC3)nc3ccccc32)cc1 [clemizole] (10 µM),0.153,103% (inactive)
C[C@H]1[C@H](NC(=O)/C(=N\OC(C)(C)C(=O)O)c2csc(N)n2)C(=O)N1S(=O)(=O)O [aztreonam] (10 µM),-0.0447,94% (inactive)
C=CC(=O)Nc1cccc(C)c1Nc1ncc2cc(-c3c(Cl)c(OC)cc(OC)c3Cl)ccc2n1 (10 µM),0.567,67% (inactive)
OCCN1CCN(CCCN2c3ccccc3Sc3ccc(Cl)cc32)CC1 [perphenazine] (0.833333 µM),-0.0186,109% (inactive)
O=C1NC(c2ccccc2)(c2ccccc2)C(=O)N1COP(=O)(O)O [fosphenytoin] (10 µM),-0.197,123% (inactive)
COCCOc1ccc2c(c1)ncn2-c1ccc2cccc(N3CCC(N)CC3)c2n1 (0.833333 µM),-0.0191,106% (inactive)
CCN1CCN(c2cc(-c3ccc(F)cc3)c3c(n2)CCCCCC3)CC1 [blonanserin] (10 µM),0.248,107% (inactive)
CCOC(=O)NNc1nncc2ccccc12 [todralazine] (10 µM),0.0897,106% (inactive)
COc1cc2c(=O)c(-c3ccc(O)cc3)coc2cc1O [glycitein] (10 µM),0.00478,110% (inactive)
c1ccc(Cn2c(-c3ccc(OC[C@H](C4CCNCC4)n4c(-c5ccccc5)nc5ccccc54)cc3)nc3ccccc32)cc1 [deltarasin] (0.833333 µM),0.147,96% (inactive)
CCCCCCCC(=O)N[C@H](CN1CCCC1)[C@H](O)c1ccc2c(c1)OCCO2 [eliglustat] (10 µM),0.2,92.5% (inactive)
CN1C(=O)CC[C@H]1c1cccnc1 [cotinine] (10 µM),0.0591,108% (inactive)
COc1cc(OC)c2c(=O)[nH]c(-c3cc(C)c(OCCO)c(C)c3)nc2c1 [apabetalone] (0.833333 µM),0.0872,106% (inactive)
